High-throughput results as filed in PubChem.
NIH3T3 tox = NIH 3T3 cell cytotoxicity; NIH 3T3 viability, CellTiter-Glo ATP luminescence, 48-72 h; Potency, µM (titrated, usually from 96.7 µM), without a hit: top-dose activity change, negative = cytotoxicity, usual class: inhibitors; actives 4.3% (n = 94,000); further: on the % scale 0 is the no-effect control and ±100 the full control effect; nearly all actives have a fitted effect of over 55% in size
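Cells were seeded at 400 per well, treated with pin-transferred compound, and kept 48 or 72 hr at 37 °C before CellTiter-Glo addition and luminescence imaging of cellular ATP.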
Luciferase inh = Photinus pyralis luciferase inhibition; P08659; purified P. pyralis luciferase, luminescence, biochemical; Potency, µM (doses to about 115 µM), most hits filed as inhibitors; actives 2.5% (n = 76,000); further: on the % scale 0 is the no-effect control and ±100 the full control effect; nearly all actives have a fitted effect of over 65% in size
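Inhibitors were tested against purified firefly luciferase in a biochemical, low-substrate format (both substrates at 10uM) and luminescence measured with a CCD imager.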
HEK cytotox = cytotoxic compounds in HEK 293 cells. Potency, µM (doses to about 115 µM), for inactives: at the top dose activity change, negative = cytotoxicity, usual class: inhibitors. HEK 293 viability, ATP luminescence (CellTiter-Glo), 48-72 h. actives 6.6% (n = 94,000); further: on the % scale 0 is the no-effect control and ±100 the full control effect; nearly all actives have a fitted effect of over 60% in size
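Viability of HEK 293 cells, plated at 250 cells/well, was judged by cellular ATP after compound treatment for 48 or 72 hr. Luminescence was imaged 10 min after CellTiter-Glo addition at room temperature.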
hNpr1 antagonist = human Npr1 receptor antagonism; P16066; HEK293 hNpr1 GloSensor cGMP, ANP-stimulated luminescence; Potency, µM (highest dose often 46.3 µM), inactives show at the highest dose activity change, negative = inhibition, actives largely listed as inhibitors; actives 1.6% (n = 76,000); AID 1347048; calls by dose curve; further: on the % scale 0 is the no-effect control and ±100 the full control effect; nearly all actives have a fitted effect of over 60% in size
Target sequence (P16066 whole entry, looked up): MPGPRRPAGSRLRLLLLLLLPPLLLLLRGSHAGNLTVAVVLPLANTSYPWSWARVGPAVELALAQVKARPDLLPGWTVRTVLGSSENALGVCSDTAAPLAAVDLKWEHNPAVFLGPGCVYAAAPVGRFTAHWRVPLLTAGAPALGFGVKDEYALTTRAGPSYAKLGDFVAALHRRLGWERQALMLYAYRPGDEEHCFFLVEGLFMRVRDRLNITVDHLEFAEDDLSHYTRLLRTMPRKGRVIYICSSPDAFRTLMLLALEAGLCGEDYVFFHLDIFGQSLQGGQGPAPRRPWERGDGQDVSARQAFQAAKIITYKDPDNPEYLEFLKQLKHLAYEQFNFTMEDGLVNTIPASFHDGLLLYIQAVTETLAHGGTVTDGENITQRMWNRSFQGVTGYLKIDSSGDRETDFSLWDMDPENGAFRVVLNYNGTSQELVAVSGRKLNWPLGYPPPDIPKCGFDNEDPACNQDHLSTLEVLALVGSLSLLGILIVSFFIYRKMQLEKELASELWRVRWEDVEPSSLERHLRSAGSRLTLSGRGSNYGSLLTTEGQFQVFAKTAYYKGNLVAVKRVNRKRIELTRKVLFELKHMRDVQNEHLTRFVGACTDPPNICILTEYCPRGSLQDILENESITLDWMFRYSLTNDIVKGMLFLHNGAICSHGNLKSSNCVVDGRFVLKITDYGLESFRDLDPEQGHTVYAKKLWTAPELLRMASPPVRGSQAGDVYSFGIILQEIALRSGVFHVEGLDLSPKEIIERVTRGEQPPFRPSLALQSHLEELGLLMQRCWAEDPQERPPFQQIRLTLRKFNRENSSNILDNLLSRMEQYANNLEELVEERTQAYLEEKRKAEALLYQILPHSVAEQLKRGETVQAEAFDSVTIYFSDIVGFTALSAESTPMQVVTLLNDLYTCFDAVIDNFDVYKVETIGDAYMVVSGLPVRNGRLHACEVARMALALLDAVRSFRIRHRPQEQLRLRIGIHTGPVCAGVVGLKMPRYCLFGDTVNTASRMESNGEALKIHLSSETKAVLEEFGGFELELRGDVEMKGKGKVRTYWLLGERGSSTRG
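Compound pre-incubated 30 min at room temperature on GloSensor-loaded HEK293 cells stably carrying hNpr1 and the pGS-40F cGMP biosensor. Stimulation uses hNppA at 0.1 nM final; luminescence is taken at baseline and 20 min post-agonist.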
GPT2 inh = blocks human glutamate pyruvate transaminase 2; AID 1671188; Q8TD30; actives 0.25% (n = 100,000); Potency, µM (titrated, usually from 57.7 µM), for inactives: at the highest dose activity change, negative = inhibition, hits mostly inhibitors; Recombinant GPT2, coupled pyruvate oxidase/HRP Amplex Red fluorescence; further: on the % scale 0 is the no-effect control and ±100 the full control effect; nearly all actives have a fitted effect of over 60% in size
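Recombinant GPT2 (10ng/uL) with 250uM a-KG and 2mM L-alanine, 30 min at room temperature, in HEPES pH 7.5 buffer. Pyruvate detected by pyruvate oxidase/HRP/Amplex Red fluorescence after 30 min in the dark; AOA (50uM) as positive control.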
Npr1 antag conf = hNpr1 antagonism, confirmation assay; shares compounds with hNpr1 antagonist; HEK293 hNpr1 cGMP GloSensor luminescence, ANP-stimulated; Potency, µM (doses to about 57.6 µM), without a hit: at the top dose activity change, negative = inhibition, hits mostly inhibitors; actives 76% (n = 1,400); AID 1347044; calls by dose curve; further: nearly all actives have a fitted effect of over 70% in size
Npr2 selectivity = hNpr2 antagonism, selectivity versus Npr1. AID 1347046. Potency, µM (highest dose often 57.6 µM), inactives show top-dose activity change, negative = inhibition, usual class: inhibitors. HEK293 hNpr2 GloSensor cGMP luminescence, CNP-stimulated. shares compounds with hNpr1 antagonist. actives 67% (n = 1,400); calls by dose curve; further: nearly all actives have a fitted effect of over 70% in size
FLuc inh counter = inhibits firefly luciferase, false Npr1 antagonist flag. shares compounds with hNpr1 antagonist. purified FLuc enzyme, luminescence, Km substrate. Potency, µM (titrated, usually from 57.6 µM), for inactives: at the highest dose activity change, negative = inhibition, most hits filed as inhibitors. actives 0.7% (n = 1,400). AID 1347047; further: series mostly up to about 58 µM; 0% is about no effect
GloSensor ctrl = counter-screen for Npr1 antagonists: GloSensor control cell line; HEK293 GloSensor cGMP, SNP-stimulated, luminescence; Potency, µM (doses to about 57.6 µM), for the others: top-dose activity change, negative = inhibition, usual class: inhibitors; actives 69% (n = 1,400); shares compounds with hNpr1 antagonist; calls by dose curve; further: on the % scale 0 is the no-effect control and ±100 the full control effect; nearly all actives have a fitted effect of over 70% in size
Active calls of the source: *; [ ] = dose if it differs, or a comment. Sampled rows, rich in hits. Any-hit rate of the full collection: about 10%. Unless noted, the call rests on the fitted dose curve; in most records, active means well fitted curve in the direction sought with a large enough effect; inconclusive means small, poorly fitted or top-dose-only effect, or another doubt; inactive means no such curve, though single readings can be large; an effect the other way counts as inactive or inconclusive. Potency means the concentration at half of the fitted maximal effect.

`Cc1cc(C(=O)N2CCC3(CC2)CC(N(Cc2ccc(F)cc2)C2CC2)CCO3)n(C)n1` (stereo unspecified) gave NIH3T3 tox inconclusive, Luciferase inh inactive, HEK cytotox inconclusive, hNpr1 antagonist inconclusive, GPT2 inh inactive, Npr1 antag conf 27µM*, Npr2 selectivity inconclusive, FLuc inh counter 0% and GloSensor ctrl 27µM*.
`CN(C)C[C@H]1O[C@H](Cc2cc(-c3cccc(O)c3)on2)CC[C@@H]1O` gave NIH3T3 tox -9%[174 µM], Luciferase inh inactive, HEK cytotox -29%[172 µM], hNpr1 antagonist 28µM*, GPT2 inh inactive, Npr1 antag conf inconclusive, Npr2 selectivity -19%[86.2 µM], FLuc inh counter -16%[86.2 µM] and GloSensor ctrl inconclusive.
Cc1cc(CN(C)C(=O)c2csc3nc(-c4cccc(C(F)(F)F)c4)cn23)on1 was read as NIH3T3 tox inconclusive, Luciferase inh inconclusive, HEK cytotox inconclusive, hNpr1 antagonist 2% and GPT2 inh inconclusive.
For CCOCC(=O)N1[C@@H]2CC[C@H]1CC(NC(=O)c1cnc(C)cn1)C2 (stereo partly specified) the results were NIH3T3 tox -13%, Luciferase inh inactive, HEK cytotox 1%, hNpr1 antagonist 4% and GPT2 inh 5%.
For CSc1cccc(NC(=O)Cn2c(-c3cnccn3)nc(C)c(CCO)c2=O)c1 the results were NIH3T3 tox -14%, Luciferase inh inactive, HEK cytotox -21%, hNpr1 antagonist -11% and GPT2 inh inactive.
CCOc1ccccc1C1NC(=O)N(CC(=O)Nc2cccc(C(C)C)c2)C2=C1C(=O)OC2 (stereo unspecified) was read as NIH3T3 tox inconclusive, Luciferase inh inactive, HEK cytotox inconclusive, hNpr1 antagonist inconclusive, GPT2 inh inactive, Npr1 antag conf inconclusive, Npr2 selectivity inconclusive, FLuc inh counter -1% and GloSensor ctrl inconclusive.
For COc1ccc(C(=O)Nc2ccc(-c3noc([C@@H]4CCCN4Cc4ccccc4C)n3)cn2)cc1 the results were NIH3T3 tox -50%, Luciferase inh inactive, HEK cytotox inconclusive, hNpr1 antagonist 10µM*, GPT2 inh -13%, Npr1 antag conf 7.7µM*, Npr2 selectivity 12µM*, FLuc inh counter -16% and GloSensor ctrl 9.7µM*.
`COCC1CN(C2CCC2)CC12CCN(C(=O)C1CC1)CC2` (stereo unspecified) gave NIH3T3 tox -3%, Luciferase inh inactive, HEK cytotox inconclusive, hNpr1 antagonist -1% and GPT2 inh -15%.
O=C(C1CCCN1[S+](=O)([O-])c1cccc(C(F)(F)F)c1)N1CCC(c2nc3ccncc3[nH]2)C1 (stereo unspecified) was read as NIH3T3 tox inactive, HEK cytotox -7% and GPT2 inh 3%.
Screening NC(=O)Cc1c[nH]c2ncc(-c3ccc(Oc4ccccc4)cc3)cc12 returned NIH3T3 tox 22µM*, Luciferase inh inactive, HEK cytotox 35µM*, hNpr1 antagonist 7.9µM*, GPT2 inh 2%[88.5 µM], Npr1 antag conf 7.9µM*, Npr2 selectivity 11µM*, FLuc inh counter -22%[86.2 µM] and GloSensor ctrl 7.9µM*.
For CCNC(=O)c1ccc(-c2cc(NC3CCCC3)nc3[nH]ccc23)nc1 the results were NIH3T3 tox -30%, Luciferase inh inactive, HEK cytotox -25%, hNpr1 antagonist -2% and GPT2 inh -14%.
For COc1ccccc1C(=O)N1CCN(C(=O)c2nnn3c2COC(c2ccc(C)cc2)C3)CC1 (stereo unspecified) the results were NIH3T3 tox inconclusive, Luciferase inh inactive, HEK cytotox inconclusive, hNpr1 antagonist inconclusive, GPT2 inh inconclusive, Npr1 antag conf inconclusive, Npr2 selectivity -28%, FLuc inh counter 1% and GloSensor ctrl inconclusive.
Cc1n[nH]c(C)c1C(N)C(=O)NCCN1CCCC1 (stereo unspecified) was read as NIH3T3 tox -4%, Luciferase inh inactive, HEK cytotox 3%, hNpr1 antagonist -2% and GPT2 inh -7%[11.5 µM].
`Cc1ccccc1C(=O)N1CCCC(C(=O)N2CCC3(CC2)CC(=O)Nc2ccccc2O3)C1` (stereo unspecified) gave NIH3T3 tox -25%, HEK cytotox inconclusive and GPT2 inh -18%.
For CCc1cccc(Nc2nc(-c3ccc(OC)c(OC)c3)no2)c1 the results were NIH3T3 tox inconclusive, Luciferase inh inconclusive, HEK cytotox inconclusive, hNpr1 antagonist -14% and GPT2 inh inactive.
COc1ccccc1-c1ncc(CNc2cc(C3CC(O)C3)ncn2)s1 (stereo unspecified) was read as NIH3T3 tox -64%, Luciferase inh inactive, HEK cytotox 32µM*, hNpr1 antagonist 7.1µM*, GPT2 inh 4%, Npr1 antag conf 8.6µM*, Npr2 selectivity 12µM*, FLuc inh counter -27% and GloSensor ctrl 6.9µM*.
COc1cccc(CC(=O)N2CC(Oc3ccc(-c4noc(-c5ccncc5)n4)cc3)C2)c1 was read as NIH3T3 tox inconclusive, Luciferase inh inactive, HEK cytotox 13µM*, hNpr1 antagonist 7.9µM*, GPT2 inh inactive, Npr1 antag conf 3.1µM*, Npr2 selectivity 4.3µM*, FLuc inh counter -21% and GloSensor ctrl 3.4µM*.
For Cc1cccc(-n2c(=O)c3c(cc(C)n3C)n(CC(=O)Nc3ccccc3F)c2=O)c1 the results were NIH3T3 tox -20%, Luciferase inh inactive, HEK cytotox inconclusive, hNpr1 antagonist -1% and GPT2 inh inactive.
CC(=O)Nc1ccc(NC(=O)CN2C(=O)NC(c3ccc(C)cc3)C3=C2COC3=O)cc1 (stereo unspecified) was read as NIH3T3 tox -21%, Luciferase inh inconclusive, HEK cytotox -7%, hNpr1 antagonist -10% and GPT2 inh inconclusive.
For COc1ccccc1C(=O)Nc1cc2c(cc1N1CCCC1)n(C)c(=O)n2C the results were GPT2 inh inactive.
